# Assay outcomes deposited in PubChem BioAssay by several laboratories.
# The list is not random: actives were taken first. Their share in the collection is about 1.1%.
# NFkB transloc pot: enhancers of NFkB p65 translocation in HUVEC – imaging, IL-1B stimulus, high-content imaging, primary screen; HUVEC IL-1B NFkB p65 nuclear translocation imaging; activation, % at 2 µM; 0.3% of 94,000 active; AID 819, 2007;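 active = activation above 40%, about the mean plus 3 SD, also judged a hit on visual image review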;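 note: percent activation is computed from the nuclear over cytoplasmic p65 intensity ratio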
# EphB4 ephrin blk: EphB4-ephrin-B2 interaction antagonists, primary screen, biochemical, TNYL-RAW peptide probe, fluorescence polarization | EphB4 LBD / TNYL-RAW-Alexa532 peptide | Ephrin type-B receptor 4 (Homo sapiens), P54760 | inhibition, % at 7 µM | AID 720, 2007 | 0.15% of 97,000 active;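 active = inhibition above the screen-wide mean inhibition plus 3 SD, cut at about 15% in these data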;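 note: 0% = DMSO wells and 100% = excess unlabeled TNYL-RAW peptide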
# Target sequence (P54760 whole entry, looked up, the tested form may be a part): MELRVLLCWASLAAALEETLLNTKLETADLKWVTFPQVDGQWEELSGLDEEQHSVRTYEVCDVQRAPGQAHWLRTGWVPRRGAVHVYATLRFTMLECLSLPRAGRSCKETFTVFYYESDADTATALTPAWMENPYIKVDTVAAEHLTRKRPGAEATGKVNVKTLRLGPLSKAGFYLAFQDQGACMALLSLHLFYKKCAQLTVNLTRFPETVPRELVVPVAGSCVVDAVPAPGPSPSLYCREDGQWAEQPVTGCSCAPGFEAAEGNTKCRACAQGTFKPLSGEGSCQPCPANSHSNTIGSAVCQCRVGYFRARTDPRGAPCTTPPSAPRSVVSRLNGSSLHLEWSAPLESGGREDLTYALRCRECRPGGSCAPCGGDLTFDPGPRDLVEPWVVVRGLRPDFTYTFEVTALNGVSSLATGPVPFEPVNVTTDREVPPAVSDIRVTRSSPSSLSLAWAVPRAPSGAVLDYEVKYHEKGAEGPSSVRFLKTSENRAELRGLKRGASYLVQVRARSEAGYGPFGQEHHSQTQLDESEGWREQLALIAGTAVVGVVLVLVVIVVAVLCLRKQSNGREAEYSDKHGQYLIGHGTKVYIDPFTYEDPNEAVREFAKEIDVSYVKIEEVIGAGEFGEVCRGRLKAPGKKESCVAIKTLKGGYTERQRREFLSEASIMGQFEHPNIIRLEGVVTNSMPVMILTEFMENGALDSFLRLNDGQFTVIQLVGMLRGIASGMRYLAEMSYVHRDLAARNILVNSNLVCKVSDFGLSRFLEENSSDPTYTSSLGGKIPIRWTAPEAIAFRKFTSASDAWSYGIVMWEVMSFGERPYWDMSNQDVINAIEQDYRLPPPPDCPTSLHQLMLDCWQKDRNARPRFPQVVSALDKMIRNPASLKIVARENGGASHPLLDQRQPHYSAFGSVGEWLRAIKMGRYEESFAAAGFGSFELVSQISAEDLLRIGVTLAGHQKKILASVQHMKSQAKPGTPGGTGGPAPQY
# Calb biofilm kill: clotrimazole potentiators killing Candida biofilms, primary screen, with clotrimazole, Alamar Blue; inhibition, % at 6 µM; C. albicans biofilm + clotrimazole; 0.14% of 85,000 active;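 active = inhibition above 20%; inactive = inhibition below 20%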;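 note: preformed 24 hr biofilms exposed to compound for 48 hr; 0% = biofilm without compound and 100% = blank killed by clotrimazole plus chlorhexidine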
# IL1B NFkB inh: inhibitors of IL-1B driven NFkB p65 nuclear import, primary screen, imaging, HUVEC, IL-1B stimulus, high-content imaging; inhibition, % at 2 µM; HUVEC IL-1B NFkB p65 nuclear translocation imaging; 0.43% of 94,000 active;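 active = inhibition above about 30% together with a positive call from visual inspection of the well image, limit read from the data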;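 note: nuclear over cytoplasmic p65 intensity ratio measured by imaging; 0% = IL-1B stimulated DMSO wells and 100% = unstimulated DMSO wells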
# IL1B cytotox: cytotoxicity in IL-1B stimulated HUVEC, primary screen, cytotoxicity control for IL-1B NFkB translocation project, imaging, Hoechst nuclear count, IL-1B stimulus; HUVEC cell count loss; cell count reduction, % at 2 µM; 0.41% of 94,000 active;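 active = cell count reduction more than 3 SD above the screen-wide mean, cut at about 70% in these data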;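 note: normalized per plate to untreated control cells as the no-loss baseline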
# * hit, by the source's call; · = no result shown; [ ] = another dose, or the depositor's remark.
SMILES,NFkB transloc pot,EphB4 ephrin blk,Calb biofilm kill,IL1B NFkB inh,IL1B cytotox
C=CCN1C(=O)C2C(C(=O)NC3CCCCC3)C3C=CC2(O3)C1C(=O)NC1CCCC1 (stereo not given),-100,-2,4,100*,90*
COC(=O)C(NC(=O)C(CC(C)C)NC(=O)C1CCC(C)CC1)C(C)C (stereo not given),-9,5,0,9,0
CCCCc1ccc(CC(=O)O)cc1,-11,-1,·,11,-1
Cc1ccc(-n2nc3c(c2NC(=O)c2ccc4c(c2)OCO4)CSC3)cc1,-97,-3,2,98*,93*
Cc1cc(C)n2nc(SC3CCCCN(C(=O)c4ccc(F)cc4)C3=O)nc2n1 (stereo not given),10,19*,6,-10,26
CNc1nc(Sc2ccc(C)cc2)cc(C(F)(F)F)n1,14,-13,·,-14,-16
O=C1c2ccccc2C(=O)N1CCCN1CCN(CCCN2C(=O)c3ccccc3C2=O)CC1,-98,-5,1,98*,89*
CCN(CC)CC(=O)Nc1c(C)cc(C)cc1C,·,·,3,·,·
CC(NC(=O)c1ccco1)c1cccc2ccccc12 (stereo not given),-98,2,0,98*,78*
C(=C\c1ccccc1)/CN1CCN(c2ncnc3c2oc2ccccc23)CC1,40*,1,1,-40,-28
CCOC(=O)N1CCC(n2c(SCC(=O)NCCC3=CCCCC3)nc3ccccc3c2=O)CC1,8,15*,-1,-8,27
CCc1ccc(C(C(=O)NC2CCCCC2)N(C(=O)CNC(=O)c2ccco2)c2cccnc2)cc1 (stereo not given),-1,-1,8,1,20
CCOC(=O)CNC(=O)CSc1nnc(SCC(=O)NCC(=O)OCC)s1,54*,-7,8,-54,-2
CCOC(=O)c1c(NC(=O)CSc2nnc(-c3ccncc3)n2Cc2ccco2)sc(C(C)=O)c1C,-38,7,8,38*,1
O=C(Nc1nnc(C2CCCO2)s1)c1cccs1 (stereo not given),-37,-4,·,37*,70*
COc1ccccc1CNC(=O)c1ccccc1N,16,3,6,-16,2
O=C(NC(=O)c1cccc(Cl)c1)OC[C@@H]1CCCN2CCCCC12 (stereo not given in full),-1,4,4,1,7
O=C(Nc1ccc(-c2cn3ccsc3n2)cc1)C1CCCC1,-100,6,2,100*,90*
CCOC(=O)c1sc2ncn(C(C)C(=O)OC)c(=O)c2c1C (stereo not given),-10,3,6,10,16
CCOc1cc2[nH]c(=O)n(CCC(=O)N3CCN(c4ccccc4OC)CC3)c(=O)c2cc1OCC,28,-1,4,-28,-42
Cc1oc(-c2ccccc2)cc1C(=O)Nc1ccc(N(C)C)cc1,-3,-6,8,3,-8
Clc1ccc(Sc2cnc3ccccc3n2)cc1,-17,-2,9,17,14
CC1CCCN(C(c2cccs2)c2nnnn2Cc2ccccc2)C1 (stereo not given),-6,4,-2,6,-5
COc1cc(CNC2CCCC2)cc(Cl)c1OCc1ccccc1F,39,-4,·,-39,-1
CCN(Cc1ccncc1)S(=O)(=O)c1ccc(C(C)=O)cc1,·,·,-2,·,·
SMILES,NFkB transloc pot,EphB4 ephrin blk,Calb biofilm kill,IL1B NFkB inh,IL1B cytotox
COc1cccc(OC)c1-c1nn2c(-c3cc(-c4ccccc4)n[nH]3)nnc2s1,3,62*,·,-3,-2
CCOC(=O)c1[nH]c(C)c(C(=O)N2CCc3ccccc32)c1C,100*,-7,5,-100,15
Cc1onc(-c2ccccc2Cl)c1C(=O)Nc1ccc(F)c(F)c1,-6,3,·,6,14
COc1ccccc1/C=c1\sc2nc(-c3ccccc3OC)nn2c1=O,52*,-9,·,-52,14
O=C(NCC1CCCO1)c1c(O)c2c([nH]c1=O)CCCC2 (stereo not given),-4,5,5,4,19
COc1ccc(-n2c(=O)c3c4c(sc3n3c(C)nnc23)CC(C)CC4)cc1 (stereo not given),-1,1,11,1,-75
